This note sets out measurements from article PMC4336329 (PLoS ONE, 2015).

In all, about 310,000 compounds went through this assay and about 14,000 (4.5%) showed an effect of 50% or more. The effect is printed as a negative number. The list comes from a sample in which strong results are over-represented; it also holds similar structures and randomly drawn compounds.
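Also: peak tail current of the secondary pulse compared with the same well before compound.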

Chain of human ether-à-go-go-related gene (hERG) potassium channel (Q12809 whole entry, looked up): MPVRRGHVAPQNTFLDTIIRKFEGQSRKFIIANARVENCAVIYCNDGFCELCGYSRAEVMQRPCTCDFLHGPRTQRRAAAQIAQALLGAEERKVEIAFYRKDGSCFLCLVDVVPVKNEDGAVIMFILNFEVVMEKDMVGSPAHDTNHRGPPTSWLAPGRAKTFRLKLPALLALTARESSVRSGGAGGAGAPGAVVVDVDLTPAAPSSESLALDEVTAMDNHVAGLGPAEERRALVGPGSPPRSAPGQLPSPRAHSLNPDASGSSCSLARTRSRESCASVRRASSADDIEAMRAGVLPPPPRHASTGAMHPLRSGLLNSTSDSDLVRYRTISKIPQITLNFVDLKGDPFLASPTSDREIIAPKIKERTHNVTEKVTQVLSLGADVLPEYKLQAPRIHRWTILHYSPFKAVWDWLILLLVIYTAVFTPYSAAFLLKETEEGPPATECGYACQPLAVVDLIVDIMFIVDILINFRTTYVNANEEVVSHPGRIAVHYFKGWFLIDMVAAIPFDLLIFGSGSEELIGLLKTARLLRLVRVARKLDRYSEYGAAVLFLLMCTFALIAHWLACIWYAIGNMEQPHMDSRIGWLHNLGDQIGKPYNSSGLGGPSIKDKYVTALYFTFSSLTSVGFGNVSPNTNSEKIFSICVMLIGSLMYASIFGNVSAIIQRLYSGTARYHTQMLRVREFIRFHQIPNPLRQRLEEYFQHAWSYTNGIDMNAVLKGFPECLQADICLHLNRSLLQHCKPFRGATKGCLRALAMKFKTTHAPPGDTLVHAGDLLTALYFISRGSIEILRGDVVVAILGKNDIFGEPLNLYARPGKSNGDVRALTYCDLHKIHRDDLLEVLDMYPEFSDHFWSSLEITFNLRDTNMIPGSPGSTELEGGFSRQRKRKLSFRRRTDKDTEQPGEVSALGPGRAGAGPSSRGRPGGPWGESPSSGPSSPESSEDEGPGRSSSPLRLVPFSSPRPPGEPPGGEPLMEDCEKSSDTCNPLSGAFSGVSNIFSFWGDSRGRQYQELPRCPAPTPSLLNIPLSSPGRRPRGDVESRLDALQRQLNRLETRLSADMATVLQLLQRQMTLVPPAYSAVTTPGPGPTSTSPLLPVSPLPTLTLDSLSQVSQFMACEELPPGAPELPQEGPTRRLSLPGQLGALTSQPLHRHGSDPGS

The assay concerns the target human ether-à-go-go-related gene (hERG) potassium channel (human, UniProt Q12809). Briefly: primary screen, population patch clamp on CHO cells stably expressing hERG; higher = less effect of the substance.
Turning to `CNC(=O)c1ccsc1NC(=O)C1CCN(S(=O)(=O)c2ccc(Cl)s2)CC1`, the “hERG current change (%, negative = inhibition) at 10uM” value was -54.9%.
`O=C(CCNc1ccc(Cc2ccncc2)cc1)c1cccc([N+](=O)[O-])c1`: the “hERG current change (%, negative = inhibition) at 10uM” value was 11%.
With `O=C(c1ccccc1)N1CCC(c2nc3c(nnn3Cc3ccco3)c(=O)[nH]2)CC1`, the “hERG current change (%, negative = inhibition) at 10uM” value was -32.2%.
As to `COc1cccc(C(=O)Nc2cccc(NC(=O)c3ccccc3Cl)c2)c1`, the “hERG current change (%, negative = inhibition) at 10uM” value is listed as -52%.
With `Cl.O=C(/C=C/c1cn(-c2ccccc2)nc1-c1ccc2c(c1)OCCO2)NCCCN1CCOCC1` the figure was -5.65%; with `CC(C)CCNS(=O)(=O)c1cc2c3c(c1)CCN3C(=O)CC2`, 2.2%.
With `O=C(COC(=O)c1cccc(C(=O)OCC(=O)NCc2ccc(F)cc2)n1)NCc1ccc(F)cc1` the figure was -15.5%; with `CN(CC(=O)N1CCN(c2ccc(F)cc2)CC1)S(=O)(=O)c1ccc(F)cc1`, -53.2%.
With `Cn1c(=O)n(C)c2cc(N3CCCCC3)c(NC(=O)c3cccc(Cl)c3)cc21` the figure was 14.8%.
Turning to `CCn1c(SCC(=O)c2ccccc2)nnc1-c1cccs1`, the “hERG current change (%, negative = inhibition) at 10uM” value is given as -14.8%.
On to `CN1CCN(C(=O)c2cnn(-c3ccccc3)c2NC(=O)c2ccccc2Br)CC1`, for which the “hERG current change (%, negative = inhibition) at 10uM” value is on record as 3.72%.
With `CCOC(=O)c1c(C)n(-c2ccc(OC)cc2)c2ccc(O)c(CN(C)C)c12.Cl`, the “hERG current change (%, negative = inhibition) at 10uM” value is -74.2%.
Take `FC(F)(F)c1ccccc1CNCc1ccc2c(c1)OCO2`: the “hERG current change (%, negative = inhibition) at 10uM” value turned out to be 0.962%.
Take `Cn1c(=O)[nH]c2nncnc2c1=O`: the “hERG current change (%, negative = inhibition) at 10uM” value is on record as -13%.
Turning to `Cl.Fc1ccc(CCNCc2ccccc2Cl)cc1`, the “hERG current change (%, negative = inhibition) at 10uM” value stood at 1.24%.
With `CCOC(=O)c1c(C)[nH]c(C(=O)COC(=O)CNS(=O)(=O)c2ccc(C)cc2)c1C` the figure was 11.8%.
On to `CN1CCN(C(c2ccc(F)cc2)c2nnnn2Cc2cccs2)CC1.Cl` (stereo not drawn), for which the “hERG current change (%, negative = inhibition) at 10uM” value is -21%.
Take `CC(=O)c1nc2ccccc2n1S(=O)(=O)c1ccc(C)cc1`: the “hERG current change (%, negative = inhibition) at 10uM” value amounted to 17.3%.
For the compound `Cc1nnc2ccc(-c3cccc(NC(=O)c4ccc(Cl)nc4)c3)nn12`, the “hERG current change (%, negative = inhibition) at 10uM” value is on record as -56.7%.
With `CC(C)=NNC(=O)c1c(O)c2ccccc2[nH]c1=O` the figure was -20%; with `CCNS(=O)(=O)c1ccc(CCC(=O)NCc2ccccn2)cc1`, 13.5%.
As for `CCN(CC)S(=O)(=O)c1cccc(C(=O)NCC(=O)OCC(=O)NCc2ccccc2)c1`, the “hERG current change (%, negative = inhibition) at 10uM” value amounted to -7.41%.
As to `COc1cc(SC)ccc1C(=O)NCCNC(=O)c1nonc1N`, the “hERG current change (%, negative = inhibition) at 10uM” value amounted to -6.81%.
Consider `Cc1cc(N)c2ccccc2n1`, for which the “hERG current change (%, negative = inhibition) at 10uM” value is reported as 7.4%.
With `CC1CN(C(=O)COC(=O)c2ccc(O)cc2)CC(C)O1` (stereo not drawn) the figure was 17.4%; with `CCCCc1nc(NCc2ccccc2)c(C#N)c2c1COC(C)(C)C2`, 12.9%; with `O=C(Nc1cccc([N+](=O)[O-])c1)c1cccc(C(=O)Nc2cccc([N+](=O)[O-])c2)c1`, 24.1%.
On to `CC(C)C(C(=O)NC(C)(C)C)N(CCN1CCOCC1)C(=O)CNS(=O)(=O)c1ccccc1` (stereo not drawn), for which the “hERG current change (%, negative = inhibition) at 10uM” value is listed as 0.875%.
As for `CC(C)(C)c1ccc(C(=O)N2CCN(c3ccc(N4CCOCC4)nn3)CC2)cc1`, the “hERG current change (%, negative = inhibition) at 10uM” value was -49.3%.
As for `CCN(CC)S(=O)(=O)c1cccc(NC(=O)c2cccc(S(=O)(=O)N3CCCC3)c2)c1`, the “hERG current change (%, negative = inhibition) at 10uM” value is recorded as -80.8%.
Consider `COc1ccc(-c2csc(NC(=O)C3CCN(C(=O)c4ccc(F)cc4)CC3)n2)cc1OC`, for which the “hERG current change (%, negative = inhibition) at 10uM” value is reported as -13.8%.
On to `CN(C)CCCNc1ncnc2oc(-c3ccccc3)c(-c3ccccc3)c12`, for which the “hERG current change (%, negative = inhibition) at 10uM” value is reported as -69.5%.
Consider `Cc1ccc(C)c(S(=O)(=O)N2CCN(C(=O)C3CCN(C(=O)c4ccc(F)cc4)CC3)CC2)c1`, for which the “hERG current change (%, negative = inhibition) at 10uM” value came to -30.6%.
As for `COc1ccc(NC(=O)CCNS(=O)(=O)c2ccc3c(c2)CCC(=O)N3)cc1`, the figure is -2.85%; as for `Fc1cccc(CSc2ccc3nnc(-c4ccccn4)n3n2)c1`, -77.9%; as for `CC(C)CCN(CC(=O)NC1CCCC1)C(=O)C(=O)Nc1ccc2c(c1)OCCO2`, 11%.
For `CCCCN(C)C(=O)c1ccc2c(c1)S(=O)(=O)c1ccccc1C2=O`, the “hERG current change (%, negative = inhibition) at 10uM” value was found to be -24.4%.
In the case of `CCCCN(CCCC)c1cc(C)nc(-c2ccccc2O)n1`, the “hERG current change (%, negative = inhibition) at 10uM” value is 16.8%.
With `COc1ccccc1OCC(=O)NCCSCc1ccc(Cl)cc1`, the “hERG current change (%, negative = inhibition) at 10uM” value is listed as -45%.
`Cc1cc(C)cc(NC(=O)N2CCC(NC(=O)c3ccccc3C)CC2)c1`: the “hERG current change (%, negative = inhibition) at 10uM” value is recorded as 5.74%.
With `CCOC(=O)N1CCC(N2CCCC(C(=O)c3ccc4cc(OC)ccc4c3)C2)CC1` (stereo not drawn) the figure was -74.3%; with `CC12CCC(C(=O)Nc3ccccc3)(C/C1=N\O)C2(C)C` (stereo not drawn), 10.9%; with `CC(=O)c1ccc(OCC(=O)N2CCN(S(=O)(=O)c3ccc(C)cc3C)CC2)cc1`, -61.6%.
On to `Cc1ccccc1NS(=O)(=O)c1cc(C(=O)NCc2ccco2)ccc1C`, for which the “hERG current change (%, negative = inhibition) at 10uM” value was -20.3%.
Turning to `O=C(NC1CCCC1)C(c1cccs1)N(C(=O)c1ccco1)c1ccc2c(c1)OCO2` (stereo not drawn), the “hERG current change (%, negative = inhibition) at 10uM” value is reported as -33.5%.
